# Source: PubChem BioAssay (EPA / NIEHS)
# Records with an inconclusive call do not appear. Active and inactive are the calls of the source. The calls were made as follows, unless noted: active = hit-call score of the fitted dose curve at least 0.9, where 1 is the maximum; inactive = score below 0.9.
# Columns and labels:
# [1] = CCTE_Shafer_MEA_acute_burst_percentage_mean: CCTE's Neural Acute Assay for Percentage of Spikes in a Burst, Shafer Lab (AID 2284017);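 as to AC50: curve fitted for loss of signal so potency reflects decreased burst percentage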
# How it was run: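 Compounds were tested at 0.03-40 uM on primary rat cortical neuron networks grown over microelectrodes, with at least three wells per compound. Spontaneous firing was recorded for 40 min before and 40 min after dosing, and the change in burst percentage was computed per well.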
# [2] = CCTE_Shafer_MEA_acute_burst_percentage_std: CCTE's Neural Acute Assay for Standard Deviation of Burst Percentage, Shafer Lab (AID 2284018);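 also: fitted in the negative direction so actives lower burst percentage SD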
# How it was run: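 Rat primary cortical neurons on 48-well MEAs, DIV 13 or 15, 37 C. 40-min baseline then 40-min recording with compound (0.03-40 uM); well-level SD of per-electrode burst spike percentage, expressed as percent change from baseline.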
# [3] = CCTE_Shafer_MEA_acute_per_network_burst_spike_number_std: CCTE's Neural Acute Assay for Standard Deviation of Number of Spikes in a Network Burst, Shafer Lab (AID 2284020);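 also: fitted for decrease in spike-number SD versus DMSO so actives lower it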
# How it was run: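 Rat primary cortical neurons on 48-well MEA (16 electrodes/well), treated DIV 13 or 15 at 0.03-40 uM, ≥3 wells per compound. 40 min recordings at 37 C before and after dosing; value is percent change in network-burst spike-number SD, negative direction vs DMSO.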
# [4] = CCTE_Shafer_MEA_acute_per_network_burst_electrodes_number_mean: CCTE's Neural Acute Assay for Mean Number of Electrodes in a Network Burst, Shafer Lab (AID 2284021);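 also: curves fitted for decreases only so hits reduce electrodes per burst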
# How it was run: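 Percent change from baseline was computed as mean electrode count per network burst, comparing 40 min recordings before and during compound (0.03-40 uM) exposure. Cultures were rat cortical neurons at DIV 13 or 15, recorded on MEAs at 37 C with an adaptive 8x rms threshold.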
# [5] = CCTE_Shafer_MEA_acute_network_burst_percentage: CCTE's Neural Acute Assay for Percentage of Network Bursts, Shafer Lab (AID 2284022);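 also: curves fitted for loss so actives lower network burst percentage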
# How it was run: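 Network burst percentage (spikes in network bursts divided by total spikes) recorded at 37 C over 40 min baseline and 40 min after compound, 0.03-40 uM, in rat cortical cultures at DIV 13 or 15. Analysed as percent change from baseline versus DMSO.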
# [6] = CCTE_Shafer_MEA_acute_cross_correlation_area: CCTE's Neural Acute Assay for Area of Cross Correlation, Shafer Lab (AID 2284024);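 also: area under pooled inter-electrode spike cross-correlation near zero lag as percent change from own baseline; curves fitted for loss of cross-correlation area so actives lower synchrony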
# How it was run: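 Percent change in well-wide cross-correlation area (window around zero lag) between 40 min baseline and 40 min post-compound recordings, 37 C; rat cortical cultures on MEA at DIV 13 or 15, dosed 0.03-40 uM, wells needing >/= 10 active electrodes.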
# [7] = CCTE_Shafer_MEA_acute_cross_correlation_HWHM: CCTE's Neural Acute Assay for Cross Correlation at Half Width at Half Maximum, Shafer Lab (AID 2284026);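 also: percent change per well from pre-dose baseline in spike cross-correlogram half width; hits are a decrease in cross-correlogram half width relative to DMSO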
# How it was run: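 Per-well percent change in cross-correlogram half width at half maximum, derived from 40-min recordings before and after compound (0.03-40 uM) at 37 C. Cultures were rat cortical neurons, DIV 13 or 15, with adaptive spike detection at 8x rms.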
# [8] = CCTE_Shafer_MEA_acute_synchrony_index: CCTE's Neural Acute Assay for Synchrony, Shafer Lab (AID 2284027);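 also: fitted for loss of signal so actives lower synchrony relative to DMSO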
# How it was run: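 Readout is percent change in the unitless network synchrony index (0 low, 1 high) between a 40-min baseline and a 40-min recording in compound. Cultures were primary rat cortical neurons on MEAs, treated at 0.03-40 uM on DIV 13 or 15.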
# [9] = target: Estrogen receptor (Homo sapiens) (UniProt P03372); experiment: CCTE_Deisenroth_AIME_384WELL_LUC_Active: CCTE's 384-well Estrogen Receptor Transactivation Assay with AIME metabolic competence (ERTA luciferase; metabolism positive), Deisenroth Lab (AID 2284030; active = hit-call score of the fitted dose curve at least 0.9, where 1 is the maximum)
# Chain of Estrogen receptor (Homo sapiens) (P03372 whole entry, looked up): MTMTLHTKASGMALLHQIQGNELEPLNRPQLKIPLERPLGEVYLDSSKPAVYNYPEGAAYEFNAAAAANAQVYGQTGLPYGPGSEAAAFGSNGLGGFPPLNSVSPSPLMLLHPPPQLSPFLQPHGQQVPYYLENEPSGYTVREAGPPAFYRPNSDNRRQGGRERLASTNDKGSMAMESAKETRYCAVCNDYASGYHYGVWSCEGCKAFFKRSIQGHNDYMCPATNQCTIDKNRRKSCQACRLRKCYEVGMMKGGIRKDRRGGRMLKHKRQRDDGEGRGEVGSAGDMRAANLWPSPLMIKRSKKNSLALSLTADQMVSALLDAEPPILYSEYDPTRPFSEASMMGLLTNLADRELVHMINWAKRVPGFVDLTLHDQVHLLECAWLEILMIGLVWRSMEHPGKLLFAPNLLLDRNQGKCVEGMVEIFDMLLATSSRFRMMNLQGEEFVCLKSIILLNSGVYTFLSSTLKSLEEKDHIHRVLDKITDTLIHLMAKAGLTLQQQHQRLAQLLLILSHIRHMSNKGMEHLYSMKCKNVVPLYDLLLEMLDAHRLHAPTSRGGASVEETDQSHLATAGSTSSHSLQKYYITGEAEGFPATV
# How it was run: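 VM7Luc4E2 breast cells were given, for 24 hours, medium pre-incubated for 2 hours with parent chemical (0.002-200 uM, 10 concentrations) and alginate-encapsulated phenobarbital/beta-naphthoflavone-induced rat hepatic S9. Luciferase gain of signal was fitted against 17beta-estradiol; n=4 or more.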
# [10] = target: Estrogen receptor (Homo sapiens) (UniProt P03372); experiment: CCTE_Deisenroth_AIME_384WELL_LUC_Inactive: CCTE's 384-well Estrogen Receptor Transactivation Assay without AIME metabolic competence (ERTA luciferase; metabolism negative), Deisenroth Lab (AID 2284038; active = hit-call score of the fitted dose curve at least 0.9, where 1 is the maximum;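 also: VM7Luc4E2 breast cells given medium preincubated 2 h with S9-free microspheres; hits raise estrogen receptor luciferase signal so potencies reflect agonists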)
# How it was run: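 Metabolism-negative mode: chemicals (10-point, 0.002–200 uM) held 2 h with alginate-water microspheres, then conditioned medium applied to VM7Luc4E2 cells for 24 h. Luciferase induction referenced to 17beta-estradiol.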
# [11] = target: Estrogen receptor (Homo sapiens) (UniProt P03372); experiment: CCTE_Deisenroth_AIME_384WELL_LUC_Shift: CCTE's 384-well Estrogen Receptor Transactivation Assay with AIME metabolic competence data shift (ERTA luciferase; difference in metabolism positive and negative), Deisenroth Lab (AID 2284041);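 also: shift is response with S9 minus without S9 so positive means metabolism raised ER signal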
# How it was run: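 Chemicals (0.002–200 uM, 10 points) pre-incubated 2 h with alginate-encapsulated induced male Sprague Dawley rat liver S9 or S9-free, then medium applied 24 h to VM7Luc4E2 cells; luciferase. Endpoint is per-concentration difference, S9-positive minus negative.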
# [12] = CCTE_Shafer_MEA_dev_firing_rate_mean: CCTE's Neural Network Formation Assay for Mean Firing Rate, Shafer Lab (AID 2284031);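 as to AC50: curve fitted for loss of firing so AC50 reflects decreased mean firing rate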
# How it was run: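 Rat primary cortical neurons were seeded on multielectrode arrays and treated from plating through day 12, with redosing at each feed. Spontaneous spiking was recorded four times; mean firing rate AUC was fitted downward against DMSO.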
# [13] = CCTE_Shafer_MEA_dev_per_burst_spike_percent: CCTE's Neural Network Formation Assay for Percent of Spikes in a Burst, Shafer Lab (AID 2284032);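 as to AC50: fitted as a decrease in burst spike percentage below DMSO baseline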
# How it was run: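 Rat primary cortical neurons on 16-electrode MEA wells, dosed from plating day 0 for 12 days with renewal on DIV 5 and 9; spikes-in-bursts percentage averaged over bursting electrodes, collapsed as AUC across days 5, 7, 9, 12; loss direction versus DMSO.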
# [14] = CCTE_Shafer_MEA_dev_active_electrodes_number: CCTE's Neural Network Formation Assay for Number of Active Electrodes, Shafer Lab (AID 2284040; active = hit-call score of the fitted dose curve at least 0.9, where 1 is the maximum;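 as to AC50: potency for loss of active electrodes versus DMSO so lower counts are hits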)
# How it was run: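 Primary rat cortical neurons on 16-electrode MEA wells, exposed from day 0 through day 12 with compound renewed at DIV 5 and 9 feeds. Active electrodes (mean firing ≥5 spikes/min) counted at DIV 5, 7, 9, 12; trapezoidal AUC across days, loss-of-signal versus DMSO.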
# [15] = CCTE_Shafer_MEA_dev_burst_rate: CCTE's Neural Network Formation Assay for Burst Rate, Shafer Lab (AID 2284042)
# How it was run: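 Developmental network assay measuring how 12-day exposure of rat cortical neuron cultures alters bursting on extracellular MEA recordings. Values are AUC of well-mean burst rate across four recording days, relative to DMSO vehicle.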
# [16] = CCTE_Shafer_MEA_dev_bursting_electrodes_number: CCTE's Neural Network Formation Assay for Number of Bursting Electrodes, Shafer Lab (AID 2284043; active = hit-call score of the fitted dose curve at least 0.9, where 1 is the maximum;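 as to AC50: potency is for loss of bursting electrodes relative to DMSO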)
# How it was run: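 Primary rat cortical neurons plated on 16-electrode MEA wells, exposed from day 0 with compound renewed at DIV 5 and 9. Electrodes bursting ≥1 burst per 2 min counted on days 5, 7, 9 and 12; trapezoidal AUC across days, fitted for loss versus DMSO.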
smiles,measurement,setting,value
COc1cc(C(=O)NC2CCN(C)CC2)ccc1Nc1ncc2c(n1)N(C1CCCC1)CC(F)(F)C(=O)N2C,AC50,[1],15 µM (active)
same,outcome,[2],inactive
same,AC50,[3],15.2 µM (active)
same,AC50,[4],5.23 µM (active)
same,AC50,[5],10.5 µM (active)
same,outcome,[6],inactive
same,AC50,[7],30.1 µM (active)
same,AC50,[8],18.6 µM (active)
COc1cccc([C@H](O)C2CCN(CCc3ccc(F)cc3)CC2)c1OC,outcome,[1],inactive
same,outcome,[2],inactive
same,AC50,[3],6.88 µM (active)
same,outcome,[4],inactive
same,outcome,[5],inactive
same,outcome,[6],inactive
same,AC50,[7],10.2 µM (active)
same,outcome,[8],inactive
same,outcome,[9],inactive
same,outcome,[10],inactive
same,outcome,[11],inactive
CCN(Cc1cccc(S(=O)(=O)O)c1)c1ccc(C(=C2C=CC(=[N+](CC)Cc3cccc(S(=O)(=O)O)c3)C=C2)c2ccccc2S(=O)(=O)[O-])cc1,outcome,[1],inactive
same,outcome,[2],inactive
same,outcome,[3],inactive
same,outcome,[4],inactive
same,outcome,[5],inactive
same,outcome,[6],inactive
same,outcome,[7],inactive
same,AC50,[8],12.9 µM (active)
CN(C)C(=O)C1(N2CCCCC2)CCN(CC[C@@]2(c3ccc(Cl)c(Cl)c3)CN(C(=O)c3ccccc3)CCO2)CC1,AC50,[1],19.4 µM (active)
same,outcome,[2],inactive
same,AC50,[3],20.4 µM (active)
same,AC50,[4],22.4 µM (active)
same,AC50,[5],17.8 µM (active)
same,outcome,[6],inactive
same,AC50,[7],22.1 µM (active)
same,AC50,[8],19.5 µM (active)
O=c1[nH]sc2ccccc12,AC50,[1],20 µM (active)
same,outcome,[2],inactive
same,outcome,[3],inactive
same,outcome,[4],inactive
same,AC50,[5],7.94 µM (active)
same,AC50,[6],0.0302 µM (active)
same,AC50,[7],32.6 µM (active)
same,AC50,[8],20 µM (active)
same,outcome,[9],inactive
same,outcome,[10],inactive
same,outcome,[11],inactive
CC(=O)N1CCN(c2ccc(OC[C@H]3CO[C@](Cn4ccnc4)(c4ccc(Cl)cc4Cl)O3)cc2)CC1,AC50,[1],33 µM (active)
same,AC50,[2],32.9 µM (active)
same,outcome,[3],inactive
same,outcome,[4],inactive
same,outcome,[5],inactive
same,outcome,[6],inactive
same,AC50,[7],33.1 µM (active)
same,outcome,[8],inactive
Cc1cc2c(cc1C(F)(F)F)N(C(=O)Nc1ccc(Oc3cccnc3C)nc1)CC2,outcome,[1],inactive
same,outcome,[2],inactive
same,outcome,[3],inactive
same,outcome,[4],inactive
same,outcome,[5],inactive
same,outcome,[6],inactive
same,outcome,[7],inactive
same,outcome,[8],inactive
CC/C(=C(/CC)c1ccc(O)cc1)c1ccc(O)cc1,AC50,[1],10.6 µM (active)
same,AC50,[2],35.4 µM (active)
same,outcome,[3],inactive
same,AC50,[4],20 µM (active)
same,AC50,[5],10.5 µM (active)
same,outcome,[6],inactive
same,AC50,[7],20 µM (active)
same,AC50,[8],10.2 µM (active)
same,AC50,[12],3.24 µM (active)
same,AC50,[13],15 µM (active)
same,AC50,[14],10.4 µM (active)
same,outcome,[15],inactive
same,AC50,[16],9.74 µM (active)
CC(C)(c1cc(Br)c(O)c(Br)c1)c1cc(Br)c(O)c(Br)c1,AC50,[1],19.1 µM (active)
same,outcome,[2],inactive
same,outcome,[3],inactive
same,outcome,[4],inactive
same,outcome,[5],inactive
same,outcome,[6],inactive
same,outcome,[7],inactive
same,outcome,[8],inactive
same,outcome,[12],inactive
same,outcome,[13],inactive
same,outcome,[14],inactive
same,outcome,[15],inactive
same,outcome,[16],inactive
